# High-throughput results as filed in PubChem.
# Rows were chosen to be rich in hits. Some 1.3% of all compounds tested hit in one or more screens of this group.
# SRC2 inh = inhibition of GAL4-SRC2 driven luciferase reporter, primary screen, SRC2 inhibitor project, cell-based, luminescence | HEK293 GAL4-SRC2 luciferase reporter | 370,000 tested, 0.17% active | inhibition, % at 9 µM | AID 651957, 2012 | Nuclear receptor coactivator 2 (Homo sapiens), Q15596;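 active means inhibition above the mean inhibition of all tested compounds plus 3 SD, set per campaign, cut at about 52% in these data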;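 further: 0% = DMSO treated cells and 100% = cells given Gossypol at 36 µM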
# LRH-1 inv ag = LRH-1 (NR5A2) inverse agonists, primary screen, cell-based, luminescence, HEK293T, StAR-luciferase reporter; inhibition, % at 3.6 µM; LRH-1 transfected, 24 h; 360,000 tested, 0.13% active; Nuclear receptor subfamily 5 group A member 2 (Homo sapiens), O00482;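 active means inhibition above the mean inhibition of all tested compounds plus 3 SD, cut at about 73% in these data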;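 further: 0% = DMSO wells and 100% = reporter-only cells lacking LRH-1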
# SRC3 inh = SRC3 coactivator transcriptional activity inhibitors, primary screen, cell-based, luminescence; inhibition, % at 3.6 µM; 360,000 tested, 0.17% active; AID 588352, 2011; Nuclear receptor coactivator 3 (Homo sapiens), Q9Y6Q9; HEK293 GAL4-SRC3 luciferase reporter;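 active means inhibition above a per-campaign cutoff, the mean of all compounds plus 3 SD, cut at about 60% in these data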;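 further: 0% = DMSO-treated cells and 100% = gossypol-treated cells at 36 µM; higher means less SRC3-driven luciferase light from the GAL4 reporter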
# Gli-Sufu block = Gli-Sufu pathway antagonists, primary screen, luciferase luminescence, Sufu-KO-LIGHT cells, uHTS | inhibition, % at 5 µM | AID 588413, 2011 | 340,000 tested, 0.74% active | Sufu-KO-LIGHT fibroblasts, Gli luciferase reporter luminescence;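 active means inhibition above about 55%, limit read from the data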;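 further: 0% = DMSO-treated cells and 100% = wells with medium but no cells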
# NR2F2 inh = NR2F2 transcriptional activity inhibitors, primary screen, cell-based, luciferase reporter, HEK293T, luminescence; HEK293T NGFI-A luciferase reporter; inhibition, % at 8.6 µM; 370,000 tested, 0.7% active;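 active means inhibition above a per-plate cutoff, mean inhibition of test wells between control levels plus 3 SD, cut at about 38% in these data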;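 further: cells cotransfected with COUP-TFII expression vector driving the NGFI-A reporter; 0% = median of COUP-TF2 test wells and 100% = reporter-only cells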
# Target sequence (P24468 whole entry, looked up): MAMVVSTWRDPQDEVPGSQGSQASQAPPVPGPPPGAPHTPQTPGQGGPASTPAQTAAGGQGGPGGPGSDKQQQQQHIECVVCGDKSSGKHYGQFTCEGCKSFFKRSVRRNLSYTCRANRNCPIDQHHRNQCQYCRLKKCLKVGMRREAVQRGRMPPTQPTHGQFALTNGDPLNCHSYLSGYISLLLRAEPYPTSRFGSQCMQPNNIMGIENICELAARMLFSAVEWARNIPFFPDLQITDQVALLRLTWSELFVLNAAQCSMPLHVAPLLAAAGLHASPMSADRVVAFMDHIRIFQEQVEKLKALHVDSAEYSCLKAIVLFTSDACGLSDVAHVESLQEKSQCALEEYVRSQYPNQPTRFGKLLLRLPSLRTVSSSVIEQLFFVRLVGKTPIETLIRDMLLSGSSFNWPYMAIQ
# SRC1 inh = SRC1 coactivator transcriptional activity inhibitors, primary screen, cell-based, luminescence; inhibition, % at 3.6 µM; 360,000 tested, 0.12% active; HEK293 GAL4-SRC1 luciferase reporter; AID 588354, 2011;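 active means inhibition above the campaign mean plus 3 SD, with each screening campaign given its own cutoff, cut at about 60% in these data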;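 further: 0% = DMSO treated cells and 100% = gossypol at 36 µM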
# Gli-Sufu confirm = Gli-SUFU pathway antagonists, confirmation, single concentration, luciferase luminescence, Sufu-KO-LIGHT cells; 2,500 tested, 40% active; shares compounds with Gli-Sufu block; Gli luciferase reporter; inhibition, % at 5 µM;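 active means mean inhibition at 5 µM reaching about 45%, limit read from the data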;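 further: plate controls were DMSO-treated cells for no effect and wells lacking cells for full effect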
# SufuKO cytotox = cytotoxicity in Sufu-KO-LIGHT cells, confirmation, cytotoxicity control for Gli-SUFU antagonist project, cell-based, ATP luminescence, single concentration. shares compounds with Gli-Sufu block. cytotoxicity, % at 5 µM. 2,500 tested, 32% active;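 active means mean cytotoxicity at 5 µM above about 25%, limit read from the data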;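 further: cells exposed to compound overnight for roughly 16 to 18 hours; plate controls were DMSO wells with cells for no effect and medium without cells for full effect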
# Wnt3a counter = Wnt3a reporter signal inhibition, confirmation, counter-screen for Gli-SUFU antagonist project, Wnt-LIGHT cells, luminescence, single concentration; Wnt3a-driven luciferase reporter; 2,500 tested, 20% active; AID 651995, 2013; inhibition, % at 6.25 µM; shares compounds with Gli-Sufu block;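 active means mean inhibition above about 25%, limit read from the data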
# VP16 Luc counter = Gal4-VP16 luciferase reporter inhibitors, counter-screen for COUP-TFII antagonist project, cell-based, luminescence, HEK293; shares compounds with NR2F2 inh; inhibition, % at 8.5 µM; 2,500 tested, 25% active; AID 687007, 2013; in the data active means inhibition above about 13%
# COUP-TFII conf = NR2F2 transcriptional activity inhibitors, confirmation, cell-based, luciferase reporter, HEK293, triplicate | shares compounds with NR2F2 inh | HEK293 NGFI-A luciferase reporter, luminescence | inhibition, % at 8.5 µM | 2,500 tested, 45% active | AID 687008, 2013;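 active means mean inhibition over three repeats above a set limit taken from the earlier primary screen, cut at about 38% in these data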;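 further: 100% = cells given the luciferase reporter alone without the COUP-TF2 vector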
# * marks the source's active call; other numbers are inactive results; . = no result given.
SMILES,SRC2 inh,LRH-1 inv ag,SRC3 inh,Gli-Sufu block,NR2F2 inh,SRC1 inh,Gli-Sufu confirm,SufuKO cytotox,Wnt3a counter,VP16 Luc counter,COUP-TFII conf
CCOc1cc(/C=C2\CN(CC)C/C(=C\c3ccc(O)c(OCC)c3)C2=O)ccc1O,10,46,43,-2,79*,51,.,.,.,48*,72*
Cn1c(C(=O)N2CCN(c3nc4ccccc4s3)CC2)cc2sccc21,10,-2,21,10,4,-12,.,.,.,.,.
Cc1cccc(C(=O)N2CCc3cc(-c4nc(NC(=O)CN5CCCC5)sc4C)ccc32)c1,-13,23,14,-17,2,-3,.,.,.,.,.
CCC1=C(CC2NCCc3ccccc32)CC2c3cc(OC)c(OC)cc3CCN2C1 (stereo not drawn),55*,88*,82*,53,67*,73*,60*,5,85*,-13,54*
Cc1cc(C)cc(NC(=S)N(CCN(C)C)C(C)c2cccnc2)c1 (stereo not drawn),-21,5,12,50,-10,-17,17,12,-31,.,.
CN(C(=O)COc1ccccc1C(=O)NCCOc1ccccc1)c1ccccc1,46,50,77*,69*,56*,51,66*,43*,1,-6,25
COc1ccccc1CNS(=O)(=O)c1ccc(-c2cc(C)no2)cc1,35,27,8,51,17,-7,43,57*,-54,.,.
CN(CC(=O)Nc1ccc(Cl)cc1)CC(=O)Nc1cccc(Br)c1,-3,-1,5,55*,5,13,15,6,-51,.,.
S=C(NCc1ccc(Cl)cc1)Nc1ccncc1,21,49,12,63*,58*,5,49*,14,36*,17*,44*
C/C(=N\NC(=O)c1ccccn1)c1ccc(Cl)cc1,-39,-126,-125,-91,-47,-112,.,.,.,.,.
O=C(c1ccc(CSc2nc3ccncc3[nH]2)cc1)N1CCN(c2cccc(Cl)c2)CC1,7,10,3,58*,78*,18,67*,42*,8,12,51*
COc1ccc(CNC(=O)[C@@H](Cc2ccccc2)NC(=O)[C@H]2O[C@@H](n3ccc(=O)[nH]c3=O)[C@H](O)[C@@H]2O)cc1,3,.,.,.,8,.,.,.,.,.,.
Cc1ccc(C2CC(C(F)(F)F)n3nc(C(=O)NCc4c(C)nn(C)c4C)c(Cl)c3N2)cc1 (stereo not drawn),21,23,33,54,45*,26,54*,32*,11,0,23
Cc1cc(C)c(S(=O)(=O)NCc2ccncc2)c(C)c1,17,36,9,58*,60*,12,60*,28*,43*,4,54*
O=C1C(=O)N(CCCn2ccnc2)C(c2cccc(Br)c2)/C1=C(\O)c1ccc2c(c1)OCCO2 (stereo not drawn),-19,-18,11,51,-19,-16,33,22,-17,.,.
O=[N+]([O-])c1cc(S(=O)(=O)NCc2ccco2)ccc1NN=Cc1ccccn1,3,.,.,.,-9,.,.,.,.,.,.
